Bioassay records from PubChem BioAssay.
LAP4-GFP MLPCN – modulators of LAP4-GFP expression in yeast, primary screen, S. cerevisiae, multiplex flow cytometry, MLPCN library; 3 h; median GFP as percent of DMSO wells; GFP response vs DMSO, % at 10 µM; 320,000 compounds, 0.34% hits; AID 2023, 2009;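 active means GFP response vs DMSO above a set limit, about the screen mean plus 3 SD, cut at about 150% in these data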
RPL19A-GFP yeast – RPL19A-GFP expression modulators in yeast, primary screen, cell-based, S. cerevisiae, multiplex flow cytometry, MLPCN. S. cerevisiae RPL19A-GFP strain, 3 h; stronger effect = lower value. 330,000 compounds, 0.3% hits. percent response vs DMSO, % at 10 µM;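 active means percent response vs DMSO below 50%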;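 further: median channel GFP fluorescence of the barcoded RPL19A-GFP strain; ratio of sample median GFP to plate DMSO average so 100% = DMSO; lower means less RPL19A-GFP as with rapamycin TOR inhibition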
VLA-4 inh – inhibition in human VLA-4 binding assay, primary screen, VLA-4 allosteric modulator project, MLPCN library, flow cytometry, VLA-4 expressing cells | Integrin alpha-4 (Homo sapiens), P13612 | ligand binding flow cytometry | inhibition, % (about 7 µM as worked out from the volumes in the protocol) | 330,000 compounds, 0.2% hits; in the data active means inhibition above about 50%
AGP1-GFP MLPCN – modulators of AGP1-GFP expression in yeast TOR pathway, primary screen, cell-based, multiplex flow cytometry, S. cerevisiae, MLPCN library. 3 h; GFP as percent of DMSO wells. GFP response vs DMSO, % at 10 µM. 320,000 compounds, 0.02% hits. AID 2066, 2009;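 active means GFP response relative to DMSO above a set limit, near screen average plus 3 SD, cut at about 150% in these data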;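 further: median GFP channel fluorescence of the gated AGP1 strain per well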
CIT2 TOR yeast – modulators of CIT2-GFP expression in yeast, primary screen, S. cerevisiae, GFP fusion, multiplex flow cytometry, MLPCN library | S. cerevisiae CIT2-GFP strain, 3 h; 100 means same as DMSO wells | GFP response vs DMSO, % at 10 µM | 320,000 compounds, 0.065% hits;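 active means GFP response relative to DMSO above a set limit, near the screen mean plus 3 SD, cut at about 150% in these data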;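 further: ratio of well median GFP fluorescence to mean of DMSO wells on the plate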
MEP2-GFP yeast – modulators of MEP2-GFP levels in yeast, primary screen, S. cerevisiae, multiplex flow cytometry, MLPCN library. GFP response vs DMSO, % at 10 µM. 330,000 compounds, 0.51% hits. S. cerevisiae MEP2-GFP strain, 3 h; 100% = DMSO control level. AID 2016, 2009;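 active means GFP response versus DMSO above a set limit, roughly screen mean plus 3 SD, cut at about 180% in these data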;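 further: median GFP fluorescence of the barcode-gated MEP2-GFP cells per well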
VLA-4 mod pick – retest of VLA-4 allosteric modulators, confirmation, cell-based, cherry-picked plates, U937, HUTS-21 LIBS antibody; shares compounds with VLA-4 inh; U937 cells, HUTS-21 LIBS mAb binding, flow cytometry; LDV ligand present at threefold Kd; inhibition, % at 6.7 µM; 1,300 compounds, 2% hits; AID 2813, 2010; in the data active means inhibition above about 40%;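 further: 0% = ligand without compound and 100% = no ligand background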
* = called active by the depositor; nt = no result shown; ! = not active in a repeat. An excerpt weighted towards active compounds, which were near 1.1% of everything screened.

SMILES	LAP4-GFP MLPCN	RPL19A-GFP yeast	VLA-4 inh	AGP1-GFP MLPCN	CIT2 TOR yeast	MEP2-GFP yeast	VLA-4 mod pick
Nc1ncnc2c1ncn2[C@@H]1O[C@H](CO)[C@@H](O)[C@@H]1O	105.5	99.2	-22.8	85.8	91.7	96.1	1.6
Cc1cc(Oc2ccccc2)nc(SCC(=O)Nc2ccccc2)n1	105.3	97.4	70.4*	95.4	88.6	106.6	6.5
CCc1cccc(C)c1N1C(=O)CC(C)(C)CC1=O	105.0	95.7	11.6	96.7	90.5	93.7	nt
CC/C(=N\NC(=O)C1CC1)c1cccc(Cl)c1	106.9	97.0	1.9	107.5	102.4	99.4	nt
O=C(NCCc1ccccc1)c1ccc2nc(N3CCOCC3)sc2c1	97.2	97.0	-18.3	98.4	95.0	98.5	10.4
CC1CCCCC12NC(=O)N(CC(=O)N1CCN(S(=O)(=O)/C=C/c3ccccc3)CC1)C2=O (stereo not drawn)	93.6	93.9	-4.5	92.8	95.3	92.3	nt
COc1ccc(OCCNC(=O)/C=C/c2ccc([N+](=O)[O-])cc2)cc1	119.6	97.9	7.5	96.9	98.5	116.3	nt
CC(C)c1ccc(N(CC(=O)NCc2ccco2)C(=O)CCC(=O)Nc2ccccn2)cc1	86.9	97.6	-3.5	97.0	88.4	111.2	nt
O=C(Cn1cnnn1)NCc1ccccc1	85.5	102.0	6.5	97.0	101.3	105.2	nt
COc1ccc(-n2c(Cc3cc(=O)[nH]c(=O)[nH]3)nnc2SCC(=O)N2CCC(C)CC2)cc1	100.2	102.7	10.4	105.0	102.5	110.5	0.3
CCc1nc(N2CCN(CC(=O)NCC3CCCO3)CC2)c(C#N)c2c1COC(C)(C)C2 (stereo not drawn)	99.7	100.3	5.4	97.7	95.9	98.7	nt
Cc1ccc(CN2CCC(n3nccc3NC(=O)CCOc3ccccc3)CC2)cc1C	94.8	95.9	105.9*	99.2	98.4	97.9	2.1
CC(C)(C)OC(=O)N/N=C/c1ccc(Br)cc1	95.7	95.6	49.6*	91.2	89.5	95.9	0.0
CCCCn1c(SCC(=O)Nc2ccc3c(c2)CCC3)nc2ccccc2c1=O	95.7	106.5	44.5	103.3	106.2	104.6	-2.8
Cc1cccc(OCC(=O)Nc2cccc(O)c2)c1	103.5	102.3	-0.8	104.7	106.7	103.1	nt
C[C@H]1COC(=O)[C@H](Cc2ccc(F)cc2)C/C=C\C[C@H](CC(=O)N(CCO)Cc2ccccc2)C(=O)N1	99.0	96.5	112.9*	95.0	87.5	100.0	5.7
COc1ccc2[nH]c(S(=O)Cc3ncc(C)c(OC)c3C)nc2c1 (stereo not drawn)	135.2	98.1	53.6*!	87.0	71.4	97.3	-6.2
CCCCCCOc1ccc(N2C(=O)CC(N3CCC(C(=O)OCC)CC3)C2=O)cc1 (stereo not drawn)	108.0	96.0	-9.9	96.1	102.2	108.3	-3.5
CN(C)c1ccc(CNS(=O)(=O)c2ccc3c(c2)C(C)(C)C(=O)N3C)cc1	100.3	99.8	52.3*	103.7	98.6	100.4	-0.8
COc1ccc(S(=O)(=O)NCc2ccccc2Cl)cc1OC	115.9	82.4	93.0*	nt	111.4	123.7	0.4
CCCCN(CCCNC(=O)c1ccc2nc(N3CCOCC3)sc2c1)Cc1ccccc1	96.7	96.8	-111.9	106.2	98.8	99.9	10.4
OC(CNc1ccccc1)COc1ccc(OCC(O)CNc2ccccc2)cc1 (stereo not drawn)	100.8	96.6	-8.4	98.3	116.8	100.3	nt
CCOC(=O)C1CCN(C2CC(=O)N(c3ccc(OCC)cc3)C2=O)CC1 (stereo not drawn)	110.6	102.6	-10.6	100.3	101.0	110.1	-5.8
